KDM4E inh – inhibitors of human JMJD2E histone demethylase. JMJD2E catalytic domain, FDH-coupled NADH fluorescence (FDH is formaldehyde dehydrogenase). Potency, µM (doses to about 57.1 µM), without a hit: top-dose activity change, negative = inhibition, most hits filed as inhibitors. 230,000 compounds, 1.6% hits. AID 2147; active means well fitted inhibition curve with a large enough effect, not every such curve was filed as active; inconclusive means small, poorly fitted or top-dose-only effect, or another doubt; inactive means no such curve, though single readings can be large or run the other way;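 further: potency means the concentration at half of the fitted maximal effect; 0% = wells with enzyme and -100% = buffer wells without enzyme; nearly all actives have a fitted effect of over 50% in size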
L3MBTL1 inh – inhibitors of human L3MBTL1. 230,000 compounds, 0.66% hits. AlphaScreen L3MBTL1–H3K9me1 peptide binding. Potency, µM (doses to about 57.1 µM), inactives show at the highest dose activity, negative = inhibition, actives largely listed as inhibitors. Q9Y468; further: potency means the concentration at half of the fitted maximal effect; on the % scale 0 is the no-effect control and ±100 the full control effect; nearly all actives have a fitted effect of over 60% in size
Target sequence (Q9Y468 whole entry, looked up): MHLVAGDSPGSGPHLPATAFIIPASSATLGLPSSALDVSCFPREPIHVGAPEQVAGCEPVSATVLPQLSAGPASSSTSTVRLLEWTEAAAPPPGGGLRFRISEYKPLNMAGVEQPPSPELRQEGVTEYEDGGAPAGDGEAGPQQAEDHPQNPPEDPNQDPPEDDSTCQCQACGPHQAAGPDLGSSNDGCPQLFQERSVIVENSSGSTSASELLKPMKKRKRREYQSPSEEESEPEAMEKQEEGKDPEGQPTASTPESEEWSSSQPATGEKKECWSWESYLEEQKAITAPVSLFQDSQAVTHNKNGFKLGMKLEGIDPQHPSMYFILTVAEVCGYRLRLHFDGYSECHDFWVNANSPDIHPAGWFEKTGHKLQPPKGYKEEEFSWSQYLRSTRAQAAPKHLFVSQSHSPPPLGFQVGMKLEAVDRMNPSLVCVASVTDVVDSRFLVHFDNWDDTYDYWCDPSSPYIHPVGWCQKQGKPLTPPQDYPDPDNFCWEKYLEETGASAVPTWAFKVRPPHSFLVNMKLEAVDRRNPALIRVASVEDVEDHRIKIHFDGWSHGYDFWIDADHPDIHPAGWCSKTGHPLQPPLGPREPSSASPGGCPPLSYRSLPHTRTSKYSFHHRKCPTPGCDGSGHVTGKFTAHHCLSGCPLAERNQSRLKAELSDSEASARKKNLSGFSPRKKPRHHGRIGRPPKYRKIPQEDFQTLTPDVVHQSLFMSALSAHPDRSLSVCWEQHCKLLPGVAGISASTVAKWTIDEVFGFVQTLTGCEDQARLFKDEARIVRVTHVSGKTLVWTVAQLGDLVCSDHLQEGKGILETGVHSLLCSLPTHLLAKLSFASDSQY
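First, the protein-peptide complex forms for 30 min at room temperature (L3MBTL1 50 nM, biotinylated H3K9me1 peptide 75 nM). Next, compounds are pin-transferred and incubated 30 min. Finally, AlphaScreen beads are added and read after 30 min.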
RGS12 GoLoco inh-1 – RGS12 GoLoco-Gai1 interaction inhibition; Gai1:RGS12 GoLoco peptide FP, rhodamine, 10 min; Potency, µM (top dose mostly 61.6 µM), without a hit: at the top dose activity, negative = inhibition, most hits filed as inhibitors; 230,000 compounds, 0.44% hits; AID 880; active means well fitted inhibition curve with a large enough effect, not every such curve was filed as active; inactive means no such curve, though single readings can be large or run the other way; further: potency means the concentration at half of the fitted maximal effect; on the % scale 0 is the no-effect control and ±100 the full control effect; nearly all actives have a fitted effect of over 30% in size
APE1 inh-1 – APE1 (human) endonuclease inhibition | P27695 | recombinant APE1, TAMRA/BHQ-2 abasic DNA cleavage fluorescence | Potency, µM (top dose mostly 65.8 µM), for the others: top-dose activity change, negative = inhibition, most hits filed as inhibitors | 350,000 compounds, 0.35% hits | AID 2517;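 further: potency means the concentration at half of the fitted maximal effect; plate controls were vehicle for no effect and reference inhibitor for full effect; nearly all actives have a fitted effect of over 55% in size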
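Readout is kinetic fluorescence (ex 525, em 598 nm) from cleavage of 50 nM TAMRA/BHQ-2 THF abasic duplex by 0.75 nM APE1, compound added 15 min beforehand at RT.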
BLM helicase inh – blocks DNA unwinding by human BLM helicase | Potency, µM (top dose mostly 56.1 µM), for inactives: top-dose activity change, negative = inhibition, most hits filed as inhibitors | recombinant BLM DNA unwinding, fluorescence dequenching | AID 2528 | 350,000 compounds, 0.2% hits;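 further: potency means the concentration at half of the fitted maximal effect; plate controls were vehicle for no effect and no enzyme for full effect; nearly all actives have a fitted effect of over 35% in size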
RECQ1 inh – RECQ1 (human) helicase inhibition; P46063; Potency, µM (top dose mostly 57.3 µM), without a hit: at the highest dose activity, negative = inhibition, actives largely listed as inhibitors; 240,000 compounds, 0.54% hits; RECQ1 DNA unwinding, red fluorescence kinetic read;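 further: potency means the concentration at half of the fitted maximal effect; plate controls were vehicle for no effect and no enzyme for full effect; nearly all actives have a fitted effect of over 30% in size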
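50 nM RECQ1T1 preincubated 15 min with compound in Tris pH 8.0 buffer with MgCl2, DTT, Tween-20 and 2.5 ug/ml poly(dI-dC); started with 200 nM TAMRA/BHQ-2 forked duplex and 2 mM ATP. Unwinding read as fluorescence (525/598 nm), two reads 2 h apart.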
RGS12 GoLoco inh-2 – RGS12 (human) GoLoco motif inhibition, red FP; Gai1/rhodamine-RGS12 GoLoco peptide fluorescence polarization; shares compounds with RGS12 GoLoco inh-1; 110 compounds, 50% hits; Potency, µM (doses to about 57.1 µM), without a hit: at the top dose activity, negative = inhibition, hits mostly inhibitors
DNA dye displace – displaces fluorescent dye from DNA, flagging APE1 artifacts; shares compounds with APE1 inh-1; DNA fluorescent dye displacement counterscreen, fluorescence; Potency, µM (titrated, usually from 28.5 µM), without a hit: at the top dose activity change, negative = inhibition, usual class: inhibitors; 480 compounds, 7% hits; AID 2564;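 further: loss of thiazole orange fluorescence as the dye is displaced from duplex DNA; potency means the concentration at half of the fitted maximal effect; 0% = ThO with dsDNA and no compound and -100% = ThO without dsDNA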
EndoIV counter – counter-screen for APE1 inhibitors: inhibitors of E. coli endonuclease IV; shares compounds with APE1 inh-1; E. coli Endo IV, fluorogenic AP-site DNA cleavage; Potency, µM (doses to about 27.1 µM), without a hit: at the top dose activity change, negative = inhibition, most hits filed as inhibitors; 560 compounds, 4% hits;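 further: potency means the concentration at half of the fitted maximal effect; plate controls were uninhibited enzyme wells for no effect and no enzyme buffer wells for full effect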
APE1 inh-2 – APE1 (human) endonuclease inhibition, confirmation. shares compounds with APE1 inh-1. purified APE1, fluorogenic abasic-site DNA cleavage. Potency, µM (titrated, usually from 57.1 µM), without a hit: at the top dose activity change, negative = inhibition, hits mostly inhibitors. 750 compounds, 44% hits; further: potency means the concentration at half of the fitted maximal effect; on the % scale 0 is the no-effect control and ±100 the full control effect; nearly all actives have a fitted effect of over 30% in size
APE1 FP inh – displaces DNA from human APE1 in FP assay; shares compounds with APE1 inh-1; APE1 binding to TAMRA-labelled double-stranded DNA, fluorescence polarization displacement; Potency, µM (titrated, usually from 28.5 µM), for the others: at the top dose activity, negative = inhibition, actives largely listed as inhibitors; 480 compounds, 7% hits; AID 2573; further: potency means the concentration at half of the fitted maximal effect; on the % scale 0 is the no-effect control and ±100 the full control effect
RECQ1 inh conf – confirmation of human RECQ1 helicase inhibitors | shares compounds with RECQ1 inh | RECQ1 helicase DNA unwinding, fluorescence | Potency, µM (series often up to 229 µM), inactives show at the highest dose activity change, negative = inhibition, actives largely listed as inhibitors | 610 compounds, 28% hits; further: potency means the concentration at half of the fitted maximal effect; on the % scale 0 is the no-effect control and ±100 the full control effect; nearly all actives have a fitted effect of over 45% in size
ADP FP counter – ADP displacement flagged in RECQ1 inhibitor counter-screen | shares compounds with RECQ1 inh | ADP fluorescence polarization displacement counterscreen | Potency, µM (titrated, usually from 228 µM), without a hit: at the highest dose activity change, negative = inhibition, most hits filed as inhibitors | 530 compounds, 27% hits | AID 2711; further: potency means the concentration at half of the fitted maximal effect; on the % scale 0 is the no-effect control and ±100 the full control effect; nearly all actives have a fitted effect of over 45% in size
Active calls of the source: *; i = inactive; ? = inconclusive; . = no result given; ! = a repeat was not active; [ ] = remark or other dose. This excerpt belongs to a sample that is enriched for hits. Unless noted, the call rests on the fitted dose curve; in most records, active means well fitted curve in the direction sought with a large enough effect; inconclusive means small, poorly fitted or top-dose-only effect, or another doubt; inactive means no such curve, though single readings can be large; an effect the other way counts as inactive or inconclusive.

SMILES	KDM4E inh	L3MBTL1 inh	RGS12 GoLoco inh-1	APE1 inh-1	BLM helicase inh	RECQ1 inh	EndoIV counter	APE1 inh-2	others
O=C(O)Cn1cc(/C=C2\C(=O)NC(=O)N(Cc3ccco3)C2=O)c2ccccc21	?	5µM*	127%	7.9µM*	77%	14µM*	22%	11µM*	DNA dye displace=?;APE1 FP inh=-3%
COc1cc2c(cc1O)C[C@@H]1c3c(cc(O)c(OC)c3-2)CCN1C	.	.	0%[14.2 µM]	.	.	.	.	.
COc1ccc2c(c1OC)C(=O)OC2C1c2cc3c(cc2CCN1C)OCO3 (centres undefined)	?	3%	20µM*!	1%	1%	18%	.	.	RGS12 GoLoco inh-2=1%
CC[C@@]1(O)CC(O)c2c(cc3c(c2O)C(=O)c2c(O)ccc(O)c2C3=O)C1C(=O)OC (some centres undefined)	13µM*	.	2.8µM*	?	?	4µM*	.	.	RGS12 GoLoco inh-2=5µM*;RECQ1 inh conf=50µM*;ADP FP counter=0.89µM*
Cc1ccc2c(c1Cl)NC(C(=O)O)C1CC(Sc3ccccc3[N+](=O)[O-])C(Cl)C21 (centres undefined)	-26%	.	41%	-4%	-16%	-28%	.	.
CCC(CO)(C(=O)OC1C[N+]2(C)CCC1CC2)c1ccccc1 (centres undefined)	-27%	.	16µM*	-1%	1%	-1%	.	.	RGS12 GoLoco inh-2=16µM*
Cc1ccc(N)c(C)c1	.	-5%	-4%	-9%	.	0%	.	.
Cc1ccc(C(=O)Nc2ccccc2)cc1S(=O)(=O)N1CCCC1	.	.	.	.	-5%	.	.	.
CC[C@@]1(O)C(=O)OCc2c1cc1n(c2=O)Cc2cc3cc(O)ccc3nc2-1	14%	.	-5%	?	-5%	-1%	.	.
C=CCn1c(O)c(/C(CC)=N/NC(=S)Nc2ccccc2)c(=O)[nH]c1=O	?	0%	2%	?	-2%	-12%	.	?
CCCCn1c(=O)c(C=Nc2ccc(Cl)cc2)c(O)n(Cc2ccco2)c1=O	?	-8%	97%	?	-15%	-26%	.	.
ClC1=C(Cl)[C@]2(Cl)[C@@H]3[C@H]4C[C@H]([C@@H]5O[C@H]45)[C@@H]3[C@@]1(Cl)C2(Cl)Cl	.	.	.	4%	.	.	.	.
COC(=O)C(O)C(O)(CCC(C)C)C(=O)OC1C(OC)=CC23CCCN2CCc2cc4c(cc2C13)OCO4 (centres undefined)	.	.	5%	-2%	4%	i	.	.
COCCCn1c(N)c(C(=O)Nc2ccccc2)c2nc3ccccc3nc21	?	41%	12%	-2%	-13%	-14%	.	.
COc1ccc(CN2C(=O)NC(=O)/C(=C/c3ccoc3)C2=O)cc1	-20%	?	21%	8.9µM*	-20%	?	-9%	4µM*	DNA dye displace=0%;APE1 FP inh=?
Cc1nc2ccccc2cc1C[N+]12CN3CN(CN(C3)C1)C2	.	.	4%[14.2 µM]	.	.	.	.	.
CC(C)CC(=O)Nc1ccc(C(=O)Cn2c(=O)oc3ccccc32)cc1	2%	?	8%	?	-12%	-4%	-4%	?	DNA dye displace=-8%;APE1 FP inh=4%
O=C(O)Cc1ccc([N+](=O)[O-])cc1[N+](=O)[O-]	.	.	-1%[14.2 µM]	.	.	.	.	.
C=C1C/C(=C/C)C(=O)O[C@@H]2CCN3CC=C(COC(=O)[C@]1(C)O)[C@H]23	?	.	-2%	0%	-1%	3%	.	.
CCCC[N+]12CCC(CC1)C(C(=O)c1cccs1)C2 (centres undefined)	-2%	5%	6.3µM*	-2%	0%	i	.	.	RGS12 GoLoco inh-2=16µM*
O=C(CCN1CC2CCC(CC2)C1)c1cccs1	.	.	4%[14.2 µM]	.	.	.	.	.
Cc1c2ccncc2c(C)c2c1[nH]c1ccccc12	13µM*	7%	15%	?	124%	4.5µM*!	1µM*	?	RECQ1 inh conf=?
COC1=CC(=O)O[C@@H](/C=C/c2ccc3c(c2)OCO3)C1	.	.	-19%	8%	.	0%	.	.
N#CC(=Cc1ccc(O)c(O)c1)C(N)=S	8.9µM*	.	28%	?	.	?	-8%[57.1 µM]	-25%
C[C@H](N)[C@H](O)c1ccc(O)c(O)c1	4.5µM*	.	1%[21.6 µM]	0.79µM*	-18%[21.4 µM]	1.8µM*	27%	6%[24.4 µM]	DNA dye displace=3%;APE1 FP inh=-16%;RECQ1 inh conf=28%[69.1 µM];ADP FP counter=11µM*
CC1Cc2ccccc2N1NC(=O)c1ccc(Cl)c(S(N)(=O)=O)c1 (centres undefined)	1%	-7%	8%	2.2µM*!	-8%	-5%	18%[57.1 µM]	-10%	DNA dye displace=1%[57.1 µM];APE1 FP inh=8%[57.1 µM]
COc1cc2c(cc1OC)[C@@H]1C(=O)c3ccc4c(c3OC1CO2)CC(C(C)C)O4 (some centres undefined)	-7%	.	0%	-5%	-13%	-11%	.	.
Oc1ccc2c3c1OC1C(O)CC[C@]4(O)C(C2)N(CC2CCC2)CC[C@]314 (some centres undefined)	3%	.	28µM*	2%	-6%	14%	.	.	RGS12 GoLoco inh-2=1%
CCCCN1C(=O)/C(=C/C=C/c2ccco2)C(=O)NC1=S	-26%	3.5µM*	228%	32µM*	41%	14µM*	53%	14µM*	DNA dye displace=30%;APE1 FP inh=65%
CC[C@H](C)[C@H]1O[C@]2(C=C[C@@H]1C)C[C@@H]1C[C@@H](C/C=C(\C)[C@@H](O[C@H]3C[C@H](OC)[C@@H](O[C@H]4C[C@H](OC)[C@@H](O)[C@H](C)O4)[C@H](C)O3)[C@@H](C)/C=C/C=C3\CO[C@@H]4[C@H](O)C(C)=C[C@@H](C(=O)O1)[C@]34O)O2	.	.	.	4%	.	.	.	.

Screens from PubChem.
